From PubChem BioAssay AID743402 (Broad Institute, 2014)
The campaign covered roughly 1,200 compounds. About 140 (12%) were called active.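 Rule for the calls: active = fitted curve falls past -35% activity change at a dose under twice the top valid dose, in every replicate test; inconclusive = replicate tests disagree on the call; inactive = the rest, including activity in the opposite direction.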 Only a sample is shown.

Experiment: CFTR-F508del correctors, dose response, FRT cells, YFP quenching, cherry-pick (AID 743402);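 note: compounds act as correctors raising surface CFTR-F508del before acute activation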
Details: FRT CFTR-F508del YFP iodide quenching, 24 h, channel opened with forskolin and a potentiator; series mostly up to 26 µM; activity change, negative = more quenching (active): at the top concentration

Activity change, negative = more quenching (active), inactive:
COc1ccc(C(=O)OCC(=O)N2C(C)CCCC2C)cc1S(=O)(=O)N1CCOCC1 (stereo not given) 14.8%
Cc1ccc(/C=N/NC(=O)c2ccc3ccccc3c2)s1 0%
COc1ccc(C2=Nn3c(nnc3-c3ccccc3F)SC2)cc1OC1CCOC1 (stereo not given) -10%
O=C(N/N=C/c1c(O)ccc2ccccc12)c1ccc(CO)nc1 -6.25%
C[C@H](CO)N1C[C@H](C)[C@@H](CN(C)Cc2ccc(Cl)c(Cl)c2)Oc2ccc(NC(=O)Nc3ccc(C(F)(F)F)cc3)cc2CC1=O 10.2% [at 23.5 µM]
Cc1cc(NCc2ccccn2)n2nc(C)c(-c3ccccc3)c2n1 13.1%
COc1ccc(OC)c(/C(C)=N\NC(=O)c2cc3cc(Cl)ccc3n2C)c1 0%
COc1ccc(CCNc2c3ccccc3nc3ccccc23)cc1OC -2.92%
CCOC(=O)c1sc(Nc2nc(C)cc(C)n2)nc1C -11.1%
COc1ccc(C)cc1Nc1c2c(nc3ccccc13)CCC2 29.2%
O=S(=O)(Cc1ccc(Cl)cc1Cl)c1ccc(Cl)cc1 -22.5%
Cc1onc(-c2ccccc2Cl)c1C(=O)N1CCN(c2cccc(Cl)c2)CC1 10%
CCN(Cc1ccccc1)c1ccc(/C=N/N=C(N)N)cc1 13.1%
Cc1nn2cc(-c3cccc(Cl)c3)cnc2c1Br 9.58%
N#C[C@H]1[C@H](c2ccc(C3=CCCCC3)cc2)[C@@H](CO)N1C(=O)NC1CCCCC1 -3.57%
CCc1ccc(OCc2n[nH]c(=S)n2C(C)CCCC(C)C)cc1 (stereo not given) 6.46%
CCOc1ccc2[nH]c(C(=O)N/N=C/c3ccc(OC)cc3)cc2c1 -10%
O=C(N/N=C/c1cccs1)c1cc(C2CC2)nc2ccccc12 13.3%
C/C(=N\NC(=O)c1cc(-c2cccs2)nc2ccccc12)c1ccccn1 16%
CCOC(=O)c1cc2c(=Cc3ccc(N(C)C)cc3)c3ccccc3n2[n+]1C 1.61%
O=C1c2ccccc2C(=O)c2c1cccc2N1CCCC1 0%
Cc1ccc(S(=O)(=O)N2CCCCC2CCNC(=O)C(=O)NCc2ccccc2)cc1 (stereo not given) 27%
COc1ccc(NC(=O)Nc2ccc3c(c2)C(=O)N([C@H](C)CO)C[C@@H](C)[C@H](CN(C)Cc2ccc(C(F)(F)F)cc2)OCCCC[C@H](C)O3)cc1 6.25%
COc1ccc(COc2cc(-c3cccc(OC)c3)nc3ccc(NC(=O)c4ccc(OC)cc4)cc23)cc1 -3.33%
CCCCN1C(=O)CC(C(=O)OCC)=C1C -6.97%
CC1(C(=O)NCc2cccs2)Cc2c(-c3ccc4c(c3)OCO4)ccnc2O1 (stereo not given) 0%
CC1=NN(c2ccccc2)C(=O)C1N=Nc1cccc(O)c1 (stereo not given) 0%
O=C1CC(c2ccccc2)CC2=C1C=Nc1ccccc1N2 (stereo not given) 18.8%
CCc1c(C)nc2ncnn2c1NCCc1ccc(OC)cc1 0%
COc1ccc(CCNc2ncnc3c2oc2ccccc23)cc1OC -3.57%
O=C1CN(S(=O)(=O)Cc2ccccc2)C[C@@H]2[C@@H](c3ccc(C#Cc4cccc(F)c4)cc3)[C@H](CO)N12 -3.57%
Cc1ccc2nc(-c3ccc4c(c3)OCCO4)cn2c1 -13.3%
CCCCNC(=O)C(=O)Nc1ccc2c(c1)N(S(=O)(=O)c1cccs1)CCC2 6.25%
COc1cccc(/C=N/NC(=O)C(=O)Nc2ccccc2OC(F)(F)C(F)F)c1O 8.28%
Cc1ccc(-c2nn(-c3ccccc3)cc2C(=O)N2CCN(c3ccccn3)CC2)cc1 16.2%
COc1ccc(S(=O)(=O)N(C(=O)C(C)C)c2ccc3oc(=O)sc3c2)cc1 12.9%
COc1nc(-c2ccccc2)cc(-c2ccc3c(c2)OCO3)c1C#N 0%
C/C(=N\NC(=O)c1c(Cl)c(C)nn1C)c1ccc(NC(=O)C2CCC2)cc1 7.96%
COc1ccc2c(c1)sc(N)[n+]2Cc1cc(C)cc2cccnc12 13.3%
CCN(CC)c1ccc(/C=N/NC(=O)c2ccco2)c(O)c1 10.7%
Cc1cc(N/N=C/c2ccccc2O)c2ccccc2n1 13.1%
Cc1ccccc1-c1nc(CS(=O)(=O)CC(=O)NCc2ccccc2)c(C)o1 8.28%
Cc1ccc(-c2ccc3c(c2)O[C@H](CN(C)Cc2ccccn2)[C@@H](C)CN([C@H](C)CO)S3(=O)=O)cc1 -7.14%
COc1ccc(S(=O)(=O)Nc2ccc3c(c2)C(=O)N([C@H](C)CO)C[C@@H](C)[C@@H](CN(C)Cc2ccc(Cl)c(Cl)c2)O3)cc1 3.12%
c1coc(-c2nc3ccccc3s2)c1 9.38%
Clc1ccc2c(c1)-c1ccccc1C1=NCCN12 -1.51%
Cc1ccc(N(C)S(=O)(=O)c2ccc(-c3cnc(C4CC4)o3)cc2)cc1 6.67%
Cc1ccnc2c1ccc1cccnc12 13.1%
Cc1ccc(COc2ccccc2-c2cc(C(=O)N/N=C/c3cccnc3)[nH]n2)cc1 22.5%
CC(C)(C)c1cc(C(=O)NN)n(Cc2ccc(Cl)cc2Cl)n1 6.67%
COc1ccccc1Nc1c2c(nc3ccccc13)CCC2 35.6%
CC(=NNC(=S)N1CC2CCC(CC2)C1)c1cnccn1 23.3%
COc1cc(NC(=O)N2CCNC2=O)cc(C(=O)Nc2cccc(C(F)(F)F)c2)c1 -3.33%
COc1ccc(-c2ccc3oc(-c4ccc(OC)cc4)c(C#CCO)c3c2)cc1 1.61%
COCCCN=C1NN=C(c2cc(C)n(Cc3ccco3)c2C)CS1 7.42%
CC(=O)N1CCc2c(sc(NC(=O)c3ccc4c(c3)OCCO4)c2C#N)C1 4.95%
O=C(c1cccc(S(=O)(=O)N2CCN(c3ccc(F)cc3)CC2)c1)N1CCCC(C(F)(F)F)C1 (stereo not given) 6.67%
COc1ccccc1C(=O)NC(=S)/C=C1/N(C)c2ccccc2C1(C)C -3.33%
COc1cc2c(C#CCCO)c(-c3ccsc3)oc(=O)c2cc1OC -16%
CC(=O)NC(c1ccc(C(C)C)cc1)c1ccc2cccnc2c1O (stereo not given) 13.9%
O=C(Nc1cccc(C2=NCCN2)c1)Nc1cccc(C2=NCCN2)c1 0%
Cc1ccc2c(c1)CCCN2C(=O)CCc1nc2ccccc2c(=O)[nH]1 -6.67%
COc1ccc2cc(CN(CC3CCCO3)C(=S)Nc3ccccc3)c(=O)[nH]c2c1 (stereo not given) 12.9%
COc1ccc(Nc2nc3cc(-c4sccc4C)sc3c(=O)n2C)cc1OC -35.7%
Cc1ccc2cc(CN(CC3CCCO3)C(=S)Nc3ccccc3)c(=O)[nH]c2c1C (stereo not given) 0%
CCOC(=O)N1CCC(NC(=O)c2ccc3c(c2)N=C(C)c2c(C)ccc(C)c2S3)CC1 3.12%
O=C(Nc1ccc(Br)cn1)c1cccc2ccccc12 -20%
Cc1cc2c(cc1S(=O)(=O)Nc1ccc(F)cc1)n(C)c(=O)c(=O)n2C -0.721%
CC(=O)Nc1ccc(S(=O)(=O)NC2=C(N3CCN(Cc4ccccc4)CC3)C(=O)c3ccccc3C2=O)cc1 19.4%
N#Cc1c(-c2ccc(F)cc2)c(-c2ccc(F)cc2)nn(CCO)c1=O 20%
C[C@@H]1CN([C@H](C)CO)C(=O)c2cc(NS(=O)(=O)c3ccc(Cl)cc3)ccc2O[C@@H]1CN(C)Cc1ccc(-c2ccccc2)cc1 20%
COc1ccc2c3c([nH]c2c1)[C@H](CO)N(C(=O)C1CCOCC1)CC31CCN(Cc2cccc(F)c2)CC1 -6.46%
Cc1cc(C(=O)N/N=C/c2ccc(N(C)C)cc2)c2ccccc2n1 0%
NCC(=O)NNC(=O)OCC1c2ccccc2-c2ccccc21 0%
COc1ccc(OC)c(-c2cc(-c3cccnc3)nc(N)c2C#N)c1 -6.97%
COc1cccc(N=Nc2ccc3cccnc3c2O)c1 9.79%
COc1cc(/C=C2/SC(=Nc3ccc(O)cc3)NC2=O)cc(OC)c1O -5.56%
O=C1NC(=Nc2ccc(O)cc2)S/C1=C/c1ccco1 -4.74%
CC(=O)c1ccc(Nc2cc(C)nc3c(C)cc(C)cc23)cc1 12.9% [at 8 µM]
COc1ccc(Nc2nc(-c3sc(C)nc3C)cs2)cc1 -19.2%
COc1ccc(-c2ccc3c(c2)[C@H]2[C@H](CCN2S(=O)(=O)c2ccc(OC)cc2)[C@@H](CO)N3C)cc1 -10.7%
Cc1cccc(N2CCN(C(=O)c3c(-c4ccccc4)noc3C)CC2)c1C 3.33%
C[C@@H]1CN([C@@H](C)CO)C(=O)c2cc(NS(=O)(=O)c3ccc(Cl)cc3)ccc2O[C@@H]1CN(C)Cc1ccc(C(F)(F)F)cc1 5.3% [at 23.5 µM]
Nc1[nH]c(C(=O)c2ccccc2)c(-c2ccccc2C(F)(F)F)c1C(=O)NCCc1c[nH]c2ccccc12 31.2%
Cc1cc(C)c2nc(Cl)c(CN(Cc3ccco3)C(=O)Nc3ccccc3C)cc2c1 13.3%
COc1ccc(-c2ccnc(-c3ccc(O)cc3)n2)cc1 -26.7%
O=C(c1ccc(Br)cc1)c1cc([N+](=O)[O-])ccc1N1CCOCC1 0%
COc1ccc([N+](=O)[O-])cc1Nc1c2ccccc2nc2ccccc12 -20.9%
COC(=O)/C=C/c1ccccc1S(=O)(=O)N(Cc1ccccc1)Cc1ccco1 6.25%
NS(=O)(=O)c1ccc(S(=O)(=O)N(CCc2ccccc2)Cc2ccccn2)cc1 0%
CCN1CCN(c2cc(C)c3cc(NC(=O)c4ccc(OC)c(OC)c4)ccc3n2)CC1 15.6%
N=C1/C(=C/c2cccn2CCOc2ccccc2)C(=O)N=C2SC=C(c3ccccc3)N12 -19.4%
O=C1C=C(NCCc2cc(Br)c(O)c(Br)c2)C(=O)c2ncccc21 -7.97%
Nc1c(C(=O)c2ccco2)oc2ccccc12 3.85%
Nc1ccn(C2OC(CO)C(O)C2O)c(=O)n1 (stereo not given) 13.3%
O=C(CCCl)Nc1nc2c(s1)CCc1ccccc1-2 1.61%
C[C@H]1CN([C@@H](C)CO)S(=O)(=O)c2ccc(C#CC3CCCCC3)cc2O[C@H]1CN(C)Cc1cccnc1 0%
CCOC(=O)c1ccc(N2CCOCC2)c(NC(=O)c2c(-c3ccccc3)noc2C)c1 0%
CCN(CC)c1ccc(/C=N/NC(=O)c2cnccn2)cc1 -23.3%
COc1ccc(NC(=O)c2cc(S(=O)(=O)N3CCOCC3)ccc2C)cc1S(=O)(=O)N1CCOCC1 -6.25%
